In PubChem BioAssay AID1159580 (chemical genetic matrix, 2015):
About 2,000 (36%) of roughly 5,500 compounds were called active. Inconclusive results (about 18%) are left out. No stated cut-off is given here; in the data, active means normalized growth mostly below about 0.91 (no sharp cut-off); inconclusive means no clear call, values can overlap the other calls; inactive means mostly above about 0.92. Some of the results follow.

Experiment: chemical genetic growth profiling, strain panel (AID 1159580);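 further: tested at 20 µM; growth read once vehicle control cultures reached saturation at 30 °C; 1 = growth at the plate median or of vehicle wells; lower values mean less growth of the strain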
Conditions: S. cerevisiae deletion strains, growth OD

Measured: normalized growth

Cn1cnc(CCN)c1
inactive: locus YAL013W, strain DEP1, hits give low values 1.01 | locus YAL040C, strain CLN3, hits give low values 0.999 | locus YCL061C, strain MRC1 (second series), hits give low values 0.995 | locus YDR363W, strain ESC2, hits give low values 0.979 | locus YER002W, strain NOP16, hits give low values 0.98 | locus YGR078C, strain PAC10, hits give low values 1.01 | locus YGR229C, strain SMI1, hits give low values 1.01 | locus YJR075W, strain HOC1, hits give low values 1.01 | locus YMR263W, strain SAP30, hits give low values 1 | locus YNL153C, strain GIM3, hits give low values 1 | locus YNL175C, strain NOP13, hits give low values 0.986 | locus YNL197C, strain WHI3, hits give low values 0.992 | locus YNL224C, strain SQS1, hits give low values 0.983 | locus YNL322C, strain KRE1, hits give low values 1.01 | locus YOR083W, strain WHI5 (second series), hits give low values 0.99
